# High-throughput results from PubChem BioAssay.
# HP1b binding inh: inhibitors of HP1-beta chromodomain binding to methylated histone tails; P83916; AlphaScreen HP1-beta / biotin-H3K9me3 peptide binding; Potency, µM (highest dose often 114 µM), for inactives: at the top dose activity change, negative = inhibition, most hits filed as inhibitors; hit rate 0.56% among 390,000; AID 540317; further: nearly all actives have a fitted effect of over 70% in size
#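 AlphaScreen: HP1-beta (50 nM) preformed 30 min with biotin-H3(1-18)K9me3 peptide (50 nM) in PBS pH 7.4, 0.01% Tween-20. Compound added for 30 min at RT, then streptavidin donor/nickel chelate acceptor beads (10 ug/mL) for 30 min.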
# JMJD2A Tudor inh: inhibitors of human JMJD2A Tudor domain | Potency, µM (highest dose often 114 µM), for inactives: at the highest dose activity change, negative = inhibition, most hits filed as inhibitors | hit rate 4.4% among 390,000 | AlphaScreen JMJD2A-Tudor / H3K4me3 peptide binding | O75164; further: on the % scale 0 is the no-effect control and ±100 the full control effect; nearly all actives have a fitted effect of over 50% in size
# G9a block: G9a (human) methyltransferase inhibition | Q96KQ7 | G9a H3K9 monomethylation, AlphaScreen, 2 h | Potency, µM (top dose mostly 102 µM), for the others: top-dose activity, negative = inhibition, most hits filed as inhibitors | hit rate 8.8% among 350,000; further: on the % scale 0 is the no-effect control and ±100 the full control effect; nearly all actives have a fitted effect of over 75% in size
#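 Quantitative HTS format: methyltransferase activity on a biotin-tagged H3K9 peptide is measured by AlphaScreen, using a rabbit anti-monomethyl-H3K9 antibody with streptavidin donor and anti-IgG acceptor beads. Final levels are 20 nM enzyme, 500 nM peptide, 20 uM SAM; 2 h RT.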
# BAZ2B inh: inhibitors of human BAZ2B bromodomain | hit rate 4.4% among 360,000 | AID 504333 | AlphaScreen BAZ2B-H3K14Ac peptide displacement | Potency, µM (top dose mostly 114 µM), inactives show at the highest dose activity change, negative = inhibition, usual class: inhibitors | Q9UIF8; further: on the % scale 0 is the no-effect control and ±100 the full control effect; nearly all actives have a fitted effect of over 60% in size
#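 Multi-concentration screen (max 110 uM) measuring displacement of acetylated histone H3 peptide from BAZ2B by AlphaScreen, using 50 nM protein, 50 nM peptide and 10 ug/mL streptavidin donor plus Ni-chelate acceptor beads.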
# PLK1 PBD inh: PLK1 (human) polo-box domain binding inhibition | P53350 | Potency, µM, without a hit: max response, negative = inhibition, actives largely listed as inhibitors | Plk1 PBD binding of FITC phosphopeptide, fluorescence polarization | hit rate 2.8% among 360,000 | AID 720504; further: series mostly up to about 57 µM; on the % scale 0 is the no-effect control and ±100 the full control effect; nearly all actives have a fitted effect of over 65% in size
# 12-LOX inh: ALOX12 (human) lipoxygenase inhibition | purified 12hLO, xylenol orange hydroperoxide absorbance | Potency, µM (highest dose often 108 µM), for inactives: at the highest dose activity change, negative = inhibition, most hits filed as inhibitors | hit rate 1.1% among 580,000; further: on the % scale 0 is the no-effect control and ±100 the full control effect
#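 Hydroperoxide product was detected by ferrous iron/xylenol orange as the 573 to 405 nm absorbance ratio. Arachidonic acid at 40 uM (final) was turned over for 30 min at room temperature by 150 nM human 12hLO, pH 7.0 Hepes buffer, after 15 min compound preincubation.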
# The depositor's hits bear a star; i = inactive; ? = inconclusive; nt = no result given; [ ] = remark or other dose. Shown are actives, neighbours in structure and some others; about 9% of the full set was active somewhere. The call rests on the fitted dose curve; in most records, active means well fitted curve in the direction sought with a large enough effect; inconclusive means small, poorly fitted or top-dose-only effect, or another doubt; inactive means no such curve, though single readings can be large; an effect the other way counts as inactive or inconclusive. Potency means the concentration at half of the fitted maximal effect.
SMILES,HP1b binding inh,JMJD2A Tudor inh,G9a block,BAZ2B inh,PLK1 PBD inh,12-LOX inh
COCCCN1C(=O)c2ccc(C(=O)N3CCN(c4ccc(OC)cc4)CC3)cc2C1=O,29.0%,-12.1%,1.0%[59 µM],-19.8%,-2.2%,-19.4%
CCc1c(C)nc2ncnn2c1N1CCC(C(=O)NCc2cccc(OC)c2)CC1,-16.6%,?,-28.4%[12.7 µM],-1.9%,26.7µM*,17.6%
CCN(CC)C(=O)CC(c1ccc(N(C)C)cc1)c1c(OC)cc(OC)c2c(-c3ccccc3)cc(=O)oc12 (configuration not stated),?,31.6µM*,-46.3%[12.7 µM],20µM*,-5.2%,-17.6%
S=C(Nc1ccc(Cl)cc1)Nc1ccc2c(c1)OCCO2,9.1%,-15.4%,nt,-25.7%,-4.7%,?
CCCNC(=O)N1CCN(S(C)(=O)=O)CC1,36.8%,-6.8%[11.4 µM],39.8µM*,-10.6%,-3.7%,1.2%
Fc1ccc(-c2cc(C(F)(F)F)nc(N3CCCCC3)n2)cc1,423.4%,139.9%,-2.3%[0.0925 µM],177.3%,-1.8%,7.4%
CN(C)c1ccc(C(=O)NCC2CCCO2)cc1 (configuration not stated),46.8%,-17.1%,?,-2.0%,-9.0%,-2.7%
N#Cc1ccsc1NC(=O)c1ccccn1,9.3%,20µM*,?,10µM*,-13.3%,0.0%
O=C(CSc1nnc(NC(=O)C2CC(=O)N(c3ccc(F)cc3)C2)s1)NCc1ccco1 (configuration not stated),17.8%,?,44.7µM*,-33.6%,?,?
COc1ccc(Nc2ncnc3sccc23)cc1,-1.7%,-9.2%,44.7µM*,-7.1%,-16.5%,?
Cc1ccc(-n2cc(CN3CCN(Cc4nccn4C)CC3)c(-c3cccc(C)c3)n2)cc1,-4.2%,?,?,?,3.3%,i
C=C1CCN(c2ccc(C(=O)NCc3ccccc3)cc2[N+](=O)[O-])CC1,-5.7%,?,22.4µM*,?,2.6%,12.7%
CC(=O)Nc1ccc(S(=O)(=O)NCCSCc2ccco2)cc1,5.6%,-27.0%,?,-14.8%,-10.0%,-11.0%[57.4 µM]
COc1ccc(C2CC(c3ccc4ccccc4c3)=NN2C(=O)COC(=O)C2CCC(=O)N2)cc1 (configuration not stated),-1.4%,?,?,35.5µM*,0.6%,-14.1%
CC1=C(C)C(C)=C(C#N)C(=C(C#N)C#N)N1,5.7%,-18.9%,39.8µM*,?,-9.2%,1.12µM*
Oc1cccc(Nc2nc(NCC3CCCO3)c3ccccc3n2)c1 (configuration not stated),-16.3%,-29.9%[57.1 µM],-34.4%[12.7 µM],-38.6%,-12.6%,nt
COC(CNC(=O)c1ccc(N2CCc3ccccc32)c([N+](=O)[O-])c1)OC,?,?,44.7µM*,39.8µM*,0.0%,?
Cc1ccc(-c2nc3ccc(C)cn3c2Cc2ccsc2)cc1,nt,nt,nt,nt,4.4%,?
CCCn1nc(C(=O)Nc2nc(-c3ccccn3)cs2)c2ccccc2c1=O,29.5%,56.2µM*,44.1%[12.7 µM],?,-5.2%,337.0%
COc1ccc(CNc2ccccc2SC)cc1OC,15.9%,79.4µM*,10µM*,?,-27.9%,?
CCOC(=O)CC(NC(=O)c1cc2cccc(OC)c2oc1=O)c1cccc([N+](=O)[O-])c1 (configuration not stated),-7.0%,?,31.6µM*,2.1%,-0.5%,?
C/C(CC1CC(C)OC1=O)=N\NC(N)=S (configuration not stated),-12.1%,?,35.5µM*,?,-3.1%,-3.0%
COc1ccc(-c2n[nH]c(=S)n2-c2ccc(C)cc2C)cc1,29.4%,?,13.9%[0.501 µM],-28.4%,0.4%,6.31µM*
COc1cc(CNCc2cccc3ccccc23)cc(OC)c1,11.2%,25.1µM*,50.1µM*,50.1µM*,0.7%,0.708µM*
COc1ccc(S(=O)(=O)CCC(=O)N2CCN(c3ccc(C(C)=O)cc3)CC2)cc1,46.4%,-12.2%,31.6µM*,-38.8%,-2.3%,-1.3%
SMILES,HP1b binding inh,JMJD2A Tudor inh,G9a block,BAZ2B inh,PLK1 PBD inh,12-LOX inh
COc1cccc2cc(C(=O)N3CCN(c4ccc(C)cc4C)CC3)c(=O)oc12,5.3%,?,-9.8%[59 µM],-5.2%,-3.3%,-1.8%
Cc1ccnc(NS(=O)(=O)c2ccc(NC(=O)c3ccc(Br)o3)cc2)n1,10.9%,-9.7%,-11.7%,-23.3%,-4.9%,?
CCOc1cc(/C=N/N=C2/NC(=O)C(CC(=O)O)S2)ccc1OS(=O)(=O)c1ccc(C)cc1 (configuration not stated),26.0%,-6.9%,11.1%,?,-8.6%,0.6%
Cc1cnc(CNc2nc3cc(-c4ccccc4C)sc3c(=O)n2C)cn1,nt,nt,nt,nt,-3.5%,?
CC(C)(O)[C@H](O)COc1c2occc2cc2ccc(=O)oc12,-0.8%,-22.2%,1.41µM*,-5.5%,3.6%,9.8%
Cc1ccc(S(=O)(=O)Nc2ccc(NC(=O)CN3CCCCC3)cc2)cc1,11.3%,-16.2%,?,10.1%,-3.0%,130.6%
COc1ccccc1/C=N\NC(=O)c1c(C)nc2ccc(Cl)cn12,22.4%,-6.2%,-0.4%[59 µM],10.8%,-6.0%,18.0%
COc1ccccc1CN1CC(C(=O)NCc2ccc(SC)cc2)CCC1=O (configuration not stated),22.0%,-14.6%,25.4%,-14.6%,-6.3%,7.6%
CCOC(=O)c1[nH]c(C)c(C(=O)Nc2cccc(Cl)c2)c1C,nt,nt,nt,nt,nt,-1.8%
Cc1cccc(N=C2NN=C(c3ccc4c(c3)OCCO4)CS2)c1,-22.0%,-21.1%,18.8%[12.7 µM],-38.9%,-10.5%,-18.1%
Cc1ccc(C)c(N(CC(=O)NN=C2CCCCCCC2)S(C)(=O)=O)c1,30.1%,-0.8%,-4.3%[59 µM],-3.9%,-1.6%,3.1%
